From PubChem BioAssay (EPA / NIEHS)
Results filed as inconclusive are left out. Active and inactive are the calls of the source. Rule for the calls: active = hit-call score of the fitted dose curve at least 0.9, where 1 is the maximum; inconclusive = response in the unintended direction; inactive = score below 0.9.

The molecules below were run against Estrogen receptor (Homo sapiens) (UniProt P03372) (assay: ATG_hERa_XSP1: Attagene TRANS-FACTORIAL Multi-Species (XSP1) HepG2 Assay for human Estrogen Receptor (ESR1) (AID 2283780)).
Sequence of Estrogen receptor (Homo sapiens) (P03372 whole entry, looked up): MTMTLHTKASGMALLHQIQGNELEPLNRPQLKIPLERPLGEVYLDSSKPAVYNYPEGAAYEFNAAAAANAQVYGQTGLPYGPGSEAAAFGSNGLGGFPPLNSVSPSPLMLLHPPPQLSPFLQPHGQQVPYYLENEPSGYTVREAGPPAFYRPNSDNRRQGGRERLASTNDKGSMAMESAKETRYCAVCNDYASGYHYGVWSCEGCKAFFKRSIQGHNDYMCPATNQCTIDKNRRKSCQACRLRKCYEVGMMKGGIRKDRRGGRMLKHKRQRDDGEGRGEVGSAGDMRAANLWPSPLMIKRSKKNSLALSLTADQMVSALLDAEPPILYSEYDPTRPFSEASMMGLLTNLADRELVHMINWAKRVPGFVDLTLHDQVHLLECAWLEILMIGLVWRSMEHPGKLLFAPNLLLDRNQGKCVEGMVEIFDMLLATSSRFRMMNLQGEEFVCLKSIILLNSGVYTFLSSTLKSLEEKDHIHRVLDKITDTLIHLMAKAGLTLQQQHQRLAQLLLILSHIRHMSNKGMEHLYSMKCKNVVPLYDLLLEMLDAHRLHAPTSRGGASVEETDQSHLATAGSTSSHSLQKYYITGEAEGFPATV
Method: ATG_XSP1_multi-species_TRANS is a cell-based, multiplexed assay created by modifying the existing Attagene TRANS-FACTORIAL system to include a panel of nuclear receptors from some or all the following species: human (Homo sapiens), mouse (Mus musculus), frog (Xenopus laevis), zebrafish (Danio rerio), chicken (Gallus gallus), and turtle (Chrysemys picta). The ECOTOX-FACTORIAL format uses HepG2, a human liver cell line, with measurements taken at 24 hours after chemical dosing in a 24-well plate. Xsp1 included 3 nM 6-alpha-fluorotestosterone to partially stimulate the androgen receptor.ATG_hERa_XSP1 is one of 29 assay components measured or calculated from the ATG_XSP1_multi-species_TRANS assay. It is designed to make measurements of mRNA induction, a form of inducible reporter, as detected with fluorescence intensity signals by Reverse transcription polymerase chain reaction (RT-PCR) and Capillary electrophoresis technology.The assay endpoint ATG_hERa_XSP1 was analyzed in the positive analysis fitting direction relative to DMSO as the negative control and baseline of activity. Using a type of inducible reporter, measures of mRNA for gain-of-signal activity can be used to understand the reporter gene at the transcription factor-level as they relate to the gene ER. Furthermore, this assay endpoint can be referred to as a primary readout, because this assay has produced multiple assay endpoints where this one serves a reporter gene function. To generalize the intended target to other relatable targets, this assay endpoint is annotated to the nuclear receptor intended target family, where the subfamily is steroidal.
Human liver HepG2 cells are transiently transfected with multiple reporter transcription units (MRTUs) in 6-well plates using FuGene 6 reagent (Roche; 3 ml FuGene/1 mg DNA). The MRTU constructs are regulated by a cis-regulating element (promoter). […] A major difference between the CIS and TRANS system is that in CIS activities of endogenous TFs are measured, whereas the TRANS assay evaluates changes in activities of exogenous, chimeric NR-Gal4 proteins. […] At the end of 24 hour incubation, total RNA was isolated using TriZol reagent (Invitrogen). The isolated RNA is then reverse-transcribed using oligo(dT) primer and Mo-MLV reverse transcriptase (Invitrogen) with DNAse I (Ambion) treatment for 30 min. The one-tenth of the produced cDNA was amplified by PCR using Taq DNA polymerase (Invitrogen) and two reporter sequence-specific primers. The PCR products were fluorescently labeled by primer extension with 6-arboxyfluorescein (6-FAM) 5'-labeled reporter sequence-specific primer (2 min at 95 C, 20 s at 68 C and 10 min at 72 C) and these products were digested with 5U of HpaI (New England Biolabs) for 2h at 37 C. The fragments were purified using Qiaquick PCR columns (Qiagen), analyzed on an ABI 3130xL genetic analyzer (Applied Biosystems) with peak positions identified by using a set of X-rhodamine (ROX)-labeled MapMarker1000 molecular weight standards (BioVentures). The raw capillary electrophoresis data was processed using Attagraph software (Attagene).

Structure (SMILES)	outcome	AC50
COC(=O)N(OC)c1ccccc1COc1ccn(-c2ccc(Cl)cc2)n1	inactive	
CO/C=C(/C(=O)OC)c1ccccc1Oc1cc(Oc2ccccc2C#N)ncn1	inactive	
C=CC1(C)OC(=O)N(c2cc(Cl)cc(Cl)c2)C1=O (centres undefined)		100 µM (active)
CCCN(CCC)c1c([N+](=O)[O-])cc(S(N)(=O)=O)cc1[N+](=O)[O-]		13.2 µM (active)
CCCC1COC(Cn2cncn2)(c2ccc(Cl)cc2Cl)O1 (centres undefined)	inactive	
OC(c1ccc(Cl)cc1)(c1cncnc1)c1ccccc1Cl (centres undefined)		2.22 µM (active)
CC(C)(C)c1ccc(CSc2cnn(C(C)(C)C)c(=O)c2Cl)cc1	inactive	
CCCCOC(=O)c1ccccc1C(=O)OCCCC		19.9 µM (active)
COP(=S)(OC)Oc1nc(Cl)c(Cl)cc1Cl		27.1 µM (active)
CON(C)C(=O)Nc1ccc(Cl)c(Cl)c1		9.61 µM (active)
C#CCOS(=O)OC1CCCCC1Oc1ccc(C(C)(C)C)cc1 (centres undefined)		5.29 µM (active)
COc1ccc(C(c2ccc(OC)cc2)C(Cl)(Cl)Cl)cc1		0.821 µM (active)
CC(C)Oc1cc(-n2nc(C(C)(C)C)oc2=O)c(Cl)cc1Cl		6.88 µM (active)
CCCCC(CC)COC(=O)c1ccccc1C(=O)OCC(CC)CCCC (centres undefined)	inactive	
